The values that follow come from PubChem BioAssay AID651949 (Broad Institute, 2012).

Entries with a potency or affinity are not part of this list. Activity calls are given as the source filed them.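 Rule for the calls: active = compounds lowering cell ATP signal whose fitted half-maximal concentration is at most twice the top tested dose; inconclusive = flat curve with 30 to 70% signal loss, or poor fit; inactive = the rest.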

A short description of this test: viability loss in HEK293T cells – cell-based, CellTiter-Glo luminescence, dry powder, set 6, cytotoxicity control, dose response (AID 651949). The following applies: CellTiter-Glo ATP luminescence, 48 h; series mostly up to 26 µM.
As to `N#Cc1cccc(CSc2nnc(-c3ccccc3)o2)c1`, the compound was classed as inactive. The same measure for `c1ccc(CSc2nnc(-c3cccnc3)o2)nc1`: “inactive”. Turning to `c1ccc(-c2nnc(SCc3cscn3)o2)cc1`, the result was inactive.

As to `Fc1ccc(-c2nnc(SCc3cn(-c4ccccc4)nn3)o2)cc1`, the compound was classed as inactive. The entry for `COc1cccc(CSc2nnc(-c3ccccc3)o2)c1` is “inactive”; for `O=S(Cc1ccccc1)c1nnc(-c2ccccc2)o1` (configuration not stated) it is “inactive”.

As to `O=C(Cc1ccccc1)C(C(=O)c1nnc(-c2ccccc2)o1)c1ccccc1` (configuration not stated), the compound was classed as inactive. For the compound `Cc1ccc(CSc2nnc(-c3ccccc3)o2)cc1`, the compound was called inactive. The entry for `c1ccc(-c2ccc(CSc3nnc(-c4ccccc4)o3)cc2)cc1` is “inactive”.

In the case of `FC(F)(F)c1ccc(-c2nnc(SCc3ccccc3)o2)cc1`, the result was inactive. The same measure for `c1ccc(CSc2nnc(-c3cccs3)o2)cc1`: “inactive”; for `FC(F)(F)Oc1ccc(CSc2nnc(-c3ccccc3)o2)cc1`: “inactive”; for `CCSc1nnc(-c2ccccc2)o1`: “inactive”.

Turning to `COCCOCCSc1nnc(-c2ccccc2)o1`, the compound was called inactive.

`Cc1cccc(CSc2nnc(-c3ccccc3)o2)c1`: the call was inactive. The same measure for `Clc1cccc(-c2nnc(SCc3ccccc3)o2)c1`: “inactive”; for `c1ccc(CSc2nnc(-c3ccncc3)o2)nc1`: “inactive”. The same measure for `c1ccc(COc2nnc(-c3ccccc3)o2)cc1`: “inactive”; for `c1ccc(-c2nnc(SCCN3CCCC3)o2)cc1`: “inactive”. On to `O=S(=O)(Cc1ccccc1)c1nnc(-c2ccccc2)o1`, for which the compound was classed as inactive. For `c1ccc(CSc2nnc(-c3cccnc3)o2)cc1`, the compound was called inactive.

In the case of `c1ccc(CSc2nnc(-c3ccc(-c4ccccc4)cc3)o2)cc1`, the outcome was inactive.
